Screens as filed in PubChem BioAssay.
The list is not random: actives were taken first. Their share in the collection is about 4.8%.
Calb FLC: C. albicans growth modulation with fluconazole | AID 1979 | C. albicans CaCi-2 (fluconazole-resistant clinical isolate) + fluconazole, Alamar Blue growth, 48 h | 0.57% of 300,000 active | growth inhibition, % (test concentration not listed);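 active = growth inhibition above about 58% in most replicates, limit read from the data, passing the limit was not always enough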;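 also: all wells also contain fluconazole at 8 µg/ml as a sub-toxic cotreatment; 0% = median of DMSO wells and 100% = median of geldanamycin control wells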
MPTP block: blocks calcium-induced mitochondrial swelling | isolated mouse mitochondria, Ca2+ swelling absorbance, 30 min | inhibition, % at 10 µM | 1.4% of 360,000 active | AID 602449;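 active = inhibition of 50% or more, scaled per plate between neutral and stimulator controls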;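 also: 0% = DMSO wells given calcium and 100% = 1 mM EGTA wells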
CSC inhib: cancer stem cell inhibition | cancer stem cell-like cells viability, luminescence | inhibition, % at 7.5 µM | 1.1% of 300,000 active | AID 2717; in the data active = inhibition above about 75%; tested in HMLE shEcad cells
Mdm2-MdmX inh: inhibitors of human Mdm2/MdmX interaction. SaOS-2 split-luciferase Mdm2/MdmX complementation, luminescence. inhibition, % at 8 µM. AID 485346. O15151+Q00987. 3% of 330,000 active;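 active = inhibition of at least 50% at 8 µM in the primary screen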
Target sequence (O15151 whole entry, looked up): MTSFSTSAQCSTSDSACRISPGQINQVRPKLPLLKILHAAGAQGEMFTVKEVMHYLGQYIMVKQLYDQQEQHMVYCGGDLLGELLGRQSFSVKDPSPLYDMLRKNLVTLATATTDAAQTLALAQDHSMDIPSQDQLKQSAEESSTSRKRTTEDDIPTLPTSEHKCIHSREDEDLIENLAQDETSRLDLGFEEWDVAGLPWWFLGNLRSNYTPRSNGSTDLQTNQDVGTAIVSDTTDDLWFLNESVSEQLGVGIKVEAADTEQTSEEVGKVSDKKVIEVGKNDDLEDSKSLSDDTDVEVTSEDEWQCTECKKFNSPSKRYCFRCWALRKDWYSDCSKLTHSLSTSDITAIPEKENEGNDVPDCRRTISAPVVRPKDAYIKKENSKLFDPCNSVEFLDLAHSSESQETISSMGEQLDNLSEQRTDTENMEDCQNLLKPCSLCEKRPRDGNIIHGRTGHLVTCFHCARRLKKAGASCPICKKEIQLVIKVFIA
Target sequence (Q00987 whole entry, looked up): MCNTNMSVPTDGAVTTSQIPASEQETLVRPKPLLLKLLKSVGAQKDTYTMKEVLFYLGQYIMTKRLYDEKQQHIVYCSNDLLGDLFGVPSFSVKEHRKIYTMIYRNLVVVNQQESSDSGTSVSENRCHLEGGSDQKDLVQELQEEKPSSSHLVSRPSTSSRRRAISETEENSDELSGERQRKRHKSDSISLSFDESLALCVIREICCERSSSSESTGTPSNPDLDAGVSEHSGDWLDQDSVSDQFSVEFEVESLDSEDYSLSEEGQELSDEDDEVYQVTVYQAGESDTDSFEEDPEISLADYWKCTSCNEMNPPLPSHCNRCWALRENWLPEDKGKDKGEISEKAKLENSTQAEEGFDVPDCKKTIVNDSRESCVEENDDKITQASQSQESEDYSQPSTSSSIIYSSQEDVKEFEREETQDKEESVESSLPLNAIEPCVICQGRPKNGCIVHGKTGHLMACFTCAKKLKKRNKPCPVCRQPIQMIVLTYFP
Beta apoptosis: blocks beta cell apoptosis | 0.8% of 300,000 active | protection from apoptosis, % (concentration not given with the values) | AID 435005 | INS-1E cytokine-induced death, ATP luminescence, 48 h; percent of positive-control rescue, neutral wells zero;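 active = Every replicate reaches about 75%, or at least half do and their mean reaches it too, limit read from the data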;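 also: 0% = cytokine-treated negative control wells and 100% = positive control rescue; higher means more ATP so stronger rescue from cytokine killing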
Rh123 counter: mitochondrial membrane potential, counter-screen; isolated mitochondria, Rhodamine 123 fluorescence; inhibition, % at 10 µM; 78% of 5,000 active; shares compounds with MPTP block; in the data active = inhibition above about 22%;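 also: 0% = DMSO vehicle and 100% = positive control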
MPTP abs DR: MPTP inhibition, dose response swelling confirmation; shares compounds with MPTP block; isolated mitochondria swelling, absorbance; IC50, µM; 58% of 780 active; in the data active = IC50 below about 20 µM
MPTP counter DR: counter-screen for mitochondrial permeability transition pore inhibitors, dose response | shares compounds with MPTP block | isolated mitochondria counterscreen, fluorescence read-out | IC50, µM | 49% of 780 active | AID 651564; in the data active = IC50 below about 80 µM
* hit, by the source's call; i = inactive; u = inconclusive; x = no result shown.

SMILES	Calb FLC	MPTP block	CSC inhib	Mdm2-MdmX inh	Beta apoptosis	Rh123 counter	others
COc1ccccc1Sc1nc(-c2ccccn2)ncc1OC	3	-1	3	27	32	x
O=C(Nc1ccc(Br)cc1)c1cccc(S(=O)(=O)Nc2cnc3ccccc3c2)c1	21	108*	51	24	38	74*
COC(=O)c1c(NC(=O)C2CCCCC2)sc2c1CC(C)(C)NC2(C)C	-3	67*	-8	43	-8	-10	MPTP abs DR=6.2*;MPTP counter DR=>80
COc1ccc(NC(=S)NC(NC(=O)c2ccccc2Cl)C(Cl)(Cl)Cl)c([N+](=O)[O-])c1 (stereo not given)	-11	66*	29	-30	9	66*
Cc1cc(N2CCCC2=O)cc(C)c1S(=O)(=O)NCCOc1ccccc1	-14	1	-1	18	2	x
CCOC(=O)Nc1nc2ccccc2s1	-14	-1	1	-146	-14	x
O=C(Cc1ccc(Br)cc1)N1CCOCC1	1	-2	7	6	-2	x
Cn1c2nc(=O)n(-c3ccccc3)c(=O)c-2nc2c1CCCC2	x	0	x	x	x	x
Cc1ccc(C(C(=O)NCc2ccco2)N(C(=O)CNC(=O)c2cccs2)c2ccc(C)cc2)cc1 (stereo not given)	1	-1	-8	-5	-7	x
CCCCCc1c2c(cc(O)c1C(=O)O)OC(=O)c1cc(C(=O)CCCC)c(OC)cc1O2	x	95*	x	-6	x	57*
CC(=O)N(CCC(Cc1ccccc1)c1ccc2c(c1)OCO2)Cc1ccccc1F (stereo not given)	10	1	24	41	-7	x
CC(=O)Nc1cc(-c2ccc(N)nc2)cn2c(-c3cccc(C(F)(F)F)c3)cnc12	x	-2	x	x	x	x
CC1CCCN(S(=O)(=O)c2ccc(C(=O)Nc3ccccc3-c3nc4ccccc4[nH]3)cc2)C1 (stereo not given)	0	90*	19	39	15	3	MPTP abs DR=7.2*;MPTP counter DR=4.2*
Cn1nc(C(C)(C)C)cc1C(=O)NCc1ccc(N2CCCC2=O)cc1	u	95*	18	6	116*	93*
Cc1cc(=O)oc2cc(O)cc(OCc3ccccc3)c12	x	78*	x	x	x	98*
COc1ccccc1NS(=O)(=O)c1cccc(C(=O)NC2CCN(Cc3ccccc3)CC2)c1	-14	80*	-2	26	60	87*
COc1ccc(NC(=S)NC(NC(=O)c2cccc3ccccc23)C(Cl)(Cl)Cl)c([N+](=O)[O-])c1 (stereo not given)	-5	70*	39	30	7	55*
COCCNc1nc(Oc2cccc3ccccc23)c2sccc2n1	x	0	x	x	x	x
Cc1ccn2c(NC3CCCC3)c(-c3ccncc3)nc2c1	-33	2	-8	-26	-5	x
CCCCCOc1ccc(C(=O)C(c2ccccc2)N2CCOCC2)cc1 (stereo not given)	30	1	-8	2	1	x
COc1ccc(/C=C2\SC(=S)N(NS(=O)(=O)c3ccc(C)cc3)C2=O)c(OC)c1	52	5	22	17	0	x
COc1ccc(CNC2CCCc3ccccc32)cc1OC (stereo not given)	-6	61*	-1	-3	-4	0	MPTP abs DR=i;MPTP counter DR=69*
CC1(C(=O)Nc2ccc3ccccc3c2)CCC(=O)N1C1CC1 (stereo not given)	x	1	x	x	x	x
O=C(Nc1ccccc1Cl)c1cc(C2CCCN(C(=O)c3cccc(O)c3)C2)on1 (stereo not given)	x	0	x	x	x	x
CCCOc1nc2c(c(=O)n(C)c(=O)n2C)n1Cc1cccc2ccccc12	25	70*	5	24	103*	74*
SMILES	Calb FLC	MPTP block	CSC inhib	Mdm2-MdmX inh	Beta apoptosis	Rh123 counter	others
Cc1cc(Cl)ccc1OCC(=O)Nc1ccccc1NS(=O)(=O)c1cccs1	3	52*	1	31	18	78*
Cc1noc(C)c1C(=O)Nc1sc(C)c(-c2ccccc2)c1C#N	53	74*	x	23	33	80*
CCCCCCCCCCS(=O)(=O)N/N=C/c1ccc(O)cc1	-57	79*	38	-10	-4	56*
CCC(=O)N1CCCC1(C)C(=O)Nc1ccc2scnc2c1 (stereo not given)	x	-2	x	x	x	x
N=c1sccn1CC(=O)NC(c1ccccc1)c1ccccc1	u	0	-6	17	-4	x
Cc1sc2ncnc(NCCc3ccc(S(N)(=O)=O)cc3)c2c1C	u	86*	-2	19	93*	106*
N#CC(C#N)=NNc1ccc(S(=O)(=O)N2CCCC2)cc1	3	99*	2	13	-9	90*
CC(C)C(=O)NNC(=O)CSc1nc(C2CCCCC2)nc2ccccc12	-13	-2	4	20	-6	x
CC(=O)c1c(C)[nH]c(C(=O)OCc2c(F)cccc2Cl)c1C	-8	0	x	36	-6	x
O=C(Nc1ccc(Cl)cc1)OCc1ccccn1	-18	91*	10	-117	-7	85*
Nc1cc(S(=O)(=O)Nc2ccc(Cl)cc2)ccc1N1CCOCC1	-2	91*	2	7	70	55*
C=CCN(CC=C)C(=O)c1ccc2nc(Cc3ccc(OC)c(OC)c3)oc2c1	7	50*	-2	4	x	11	MPTP abs DR=i;MPTP counter DR=43*
O=C(Nc1ccc(F)cc1)Nc1ccccc1NS(=O)(=O)c1cccs1	u	81*	-1	6	3	86*
O=C(Nc1ccccc1)Nc1nnc(Cc2ccccc2F)s1	-2	4	35	4	-3	x
CCCCC(=O)NC(c1ccc([N+](=O)[O-])cc1)c1c(O)ccc2ccccc12 (stereo not given)	18	69*	65	47	33	79*
CCCCC#Cc1ccc(C(=O)NNC(=O)Nc2cc(Cl)cc(Cl)c2)o1	-10	79*	25	24	-4	77*
Cc1cc(C)n2nc(SCC(=O)c3cc(C)n(-c4cc(C)on4)c3C)nc2n1	-2	81*	-8	25	54	62*
CCc1c(-c2ccc(Br)cc2)ncn1Cc1cccc(-c2ccccc2)c1	x	3	x	x	x	x
